Measured values reported in the supplement of paper PMC3334620.
Over roughly 33,000 sequences, “E-score (-0.5 to 0.5)” has its median near -0.017; the highest 2% begin near 0.3. Only a selection was taken, and the highest values are over-represented in it overall.

target: T1, Sut1 (UniProt P53032); assay: PBM E-score (8-mer binding enrichment) (E-score (-0.5 to 0.5)); higher = stronger / more preferred TF binding; settings: protein concentration: 200 nM; construct: GST-full length
T1 sequence: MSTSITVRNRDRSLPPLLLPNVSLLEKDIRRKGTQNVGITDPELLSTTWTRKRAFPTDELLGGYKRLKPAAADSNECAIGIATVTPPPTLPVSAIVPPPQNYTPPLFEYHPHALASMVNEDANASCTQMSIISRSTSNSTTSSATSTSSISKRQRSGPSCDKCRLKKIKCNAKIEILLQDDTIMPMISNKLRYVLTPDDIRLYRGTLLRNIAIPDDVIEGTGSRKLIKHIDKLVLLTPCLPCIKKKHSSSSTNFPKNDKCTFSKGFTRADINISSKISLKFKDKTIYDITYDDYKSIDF
Method: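 Universal 'all 10-mer' protein binding microarrays (Agilent AMADID 015681) probed with GST-tagged S. cerevisiae TFs (full-length or DBD) made by in vitro transcription/translation (PURExpress), about 100-200 nM. Bound TF was detected with fluorescent anti-GST. Each ungapped 8-mer (which stands for itself and its reverse complement) is scored by the PBM enrichment score (E-score), a modified Wilcoxon-Mann-Whitney statistic from -0.5 to +0.5, computed with the Universal PBM Analysis Suite. Scale: above 0.35 generally sequence-specific binding.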

Sequence	PBM E-score
ACCCAAAT	0.00677
CTTACTCA	-0.0535
GGAGTTCA	0.339
CGCCGAAA	-0.00015
ACAAGTCG	-0.264
AGCCGGAA	0.233
AATCCGCT	-0.0383
ACTAGGCC	-0.243
AGAACAGC	-0.0298
AGTAACTC	0.115
AATTATAA	0.335
ACCCCGAG	0.382
TACGGACA	0.282
AAATTCCA	0.241
GACTACGA	0.0667
CAAGTCAC	-0.0175
CATCTGAC	-0.163
ACTCCGAT	0.491
CACCCCTC	-0.352
GGACCGGA	0.34
CAAACTCG	-0.013
TCCGGAGA	0.409
ATATCGGA	0.331
CCGGAGCG	0.234
CCGATAAA	0.343

Sequence	PBM E-score
ATAAAGAG	0.0458
CATAACAC	0.0299
CCGAGAAA	0.339
TAGTTAGA	0.169
GTTCCGAA	0.267
ATCACGGG	-0.0946
TATGAGGA	-0.0297
AGTTTTTA	0.175
CAGACGAA	0.298
CACAAACG	0.127
TAGAATAA	0.207
AACACTAT	0.266
CATGTCCA	0.0978
GGGGGCAA	-0.211
GATCGGGC	-0.0436
AGCCGGAC	0.342
CACCGAAG	0.157
CTCATTAA	0.119
CCGCGAAC	0.0271
ACGGGTGA	-0.0761
CACTCACG	-0.0637
GATTAAAC	0.114
CATAAATA	0.168
ATGGCCTA	-0.0487
ATATCTCC	0.341

Sequence	PBM E-score
AGAATTCA	0.115
AGGGGTTC	-0.181
AGTTCTCC	0.0174
AGCCACCT	-0.248
AAATTGCA	-0.0262
CCCCGAAA	0.301
GACTCATA	0.0779
CCGACTCA	0.0266
GTCCGGCA	0.317
TAGTCCGA	0.48
AAACCTAT	0.123
CGATGCTC	0.156
AAATATAC	0.217
CTTTAATC	0.183
CCTGATTC	-0.00501
CATACTCC	0.325
ACATCGCC	-0.112
ACGGACCA	0.277
GGAGTCTA	0.182
CCATCGGA	0.255
GGATAAAA	0.252
CCACTCCA	-0.174
GTTTCCGA	0.332
ACCTCGGA	0.404
GGCCGTTA	0.137

Sequence	PBM E-score
GGTCCGTA	0.253
ACATTATC	0.102
AATGTGAG	0.13
CCCGTTAA	-0.176
GTTATTTA	0.257
AAGGTCCG	0.407
GGATAGCA	0.0461
TCCGAGAA	0.407
ACAGTCAA	-0.0644
CGAGTAGA	-0.0364
GGGATACA	-0.064
ACGCTGTA	-0.0391
GCCGAACA	0.126
CGACTCCG	0.47
ACTCATCG	0.0167
ATTCCGCC	0.214
ACCAACCC	-0.212
CATAGGGA	-0.0219
CAGGCTCA	-0.214
CTACACCC	-0.286
CAATTCCG	0.305
AGTAGAGG	-0.308
GAGCTAAA	0.106
GGCAGAAA	0.0918
CAGCTCCC	-0.181

Sequence	PBM E-score
AGTAGACC	-0.172
CCCCGGTA	0.0227
AGCCCATA	-0.137
CTAACTAG	0.302
ATCCGACC	0.00218
ATCCGGCG	-0.00912
ACCTTGCT	-0.0591
AGACTTTA	-0.111
ATTATATA	0.337
ACCGACAC	0.0514
ATCCGATA	0.215
GCATTAAA	0.0763
AGACTCCC	-0.319
CGTGGGTC	-0.162
AAAACTCG	0.199
CAGTCAAA	0.0987
ACTCGGAC	0.411
AAAAATTC	0.235
CATCCGGA	0.292
AAATCGGG	0.0832
ACGGAGCG	0.2
CCTCCGTA	0.0232
GTATACAA	0.179
TATACGCA	0.0114
ATTTGCAG	0.0722

Sequence	PBM E-score
CTTCCGGA	0.347
CAACCTAC	0.0861
TAAGATCA	0.0673
ATACAAAG	0.119
AGCGGAGG	-0.201
GGCCGGAA	0.0761
ACGCGGAT	0.0724
GTCTTAAA	0.00721
AAAACTGA	0.12
AAACCCGA	0.198
TAGCGTCA	-0.116
CTTCGGCC	-0.00176
ATTAAATC	0.191
TACCGGGA	0.229
AGATCGGA	0.348
GACTCCAC	0.0104
CCCGAAAA	0.177
AGAGTCCC	-0.0834
AATTATTA	0.305
CAAACGGA	0.302
CGGAGCAA	0.311
CGCTAGTA	0.101
ACTGCTTA	0.0551
CATCTCCA	-0.036
GAAAGGGC	0.00203

Sequence	PBM E-score
AACTTAAG	0.132
ATTGTATG	0.175
TCCAGAGA	-0.187
TGGGTTAA	-0.0031
CAATTCAA	0.0614
ATAGTCCG	0.473
CAGGTCCA	-0.231
ATCTCCGA	0.477
ATATAACG	0.299
AGTGCTCA	-0.105
CGGGACTC	0.0911
CCACCGGG	-0.0405
CCCAAACA	0.00961
AGTACTCC	0.325
AGAATACA	0.117
GCGTACTA	-0.0972
CCAAGGGG	-0.143
CGTTCGTA	0.15
CTTCACTA	0.252
AACATGGG	-0.00269
GGCTCATA	-0.0389
AAGACTAA	0.0716
TGCGTTAA	-0.00864
CAGCGGGG	-0.149
CTCCGAGC	0.437

Sequence	PBM E-score
GAATTATC	0.0676
GAATCGCA	-0.0351
ACCTCCGG	0.322
CGATTCTA	-0.0107
AGGGGTTA	-0.273
AGTACGGC	-0.0481
ACCGAGAA	0.229
AGCCAGCG	-0.249
CGCGAACG	-0.0292
CGGACTCA	0.429
CACTCCCG	-0.0356
AACCAGTC	0.173
TAGCCGGA	0.282
CTTGAATA	0.0931
CTCCCGAA	-0.0868
TCTCCGAA	0.446
ATTAAATG	0.243
CTCTCCCC	-0.259
CATGGCAG	-0.108
ACCAAAGG	-0.0819
TCATCGGA	0.395
GCGCTAAC	-0.0641
CGGAGATA	0.458
CTCGGAAG	0.174
CTAAGTCC	0.114

Sequence	PBM E-score
AAATAAAA	0.234
ATCTCTCC	-0.0902
ACCACTCA	-0.156
ATATCCAA	0.158
GACTTATA	0.326
ACGGACAC	0.0824
CCTCAAGA	-0.113
GCACCTTA	-0.00495
CATTGCTC	0.1
AGTTCGGC	0.126
CGAGTTCA	-0.149
CATTTGCA	0.0495
ATTTCGGC	0.0959
GAACCGTA	-0.234
TCCGGCAA	0.33
AAGAAAAT	0.257
AATCGGAG	0.396
AAGCCGGA	0.331
GTGATAAA	0.0786
AATCCCAG	0.0474
GCAACGCC	-0.114
GTAACGTA	0.0551
CCAGTCCG	0.222
GGGAGTAC	-0.064
ATTAAGAC	0.123

Sequence	PBM E-score
AAATTAAT	0.292
ACACTCGG	0.00116
GAAGATTA	0.109
ACCCGGAC	0.323
GACTATGC	0.0066
GTCTCGTA	-0.0582
ACCAGAGT	-0.256
AAATAATT	0.338
ATTACATA	0.154
ACAACTCC	0.431
TATCCGCA	0.169
CAGTCCGA	0.411
TTAATAAA	0.341
CCTTTAGC	-0.0413
GCGCCTCA	-0.0448
AATCCGGT	0.258
ATTCCGAA	0.378
AAGTTGTA	0.0914
GTCCTAGA	-0.141
ACGTAACT	0.009
GGGTCCGA	0.295
GTGCGGAA	0.0942
TCTCTAAA	0.107
TGAACCCA	-0.00171
AACCGGAC	0.345

Sequence	PBM E-score
AAACAAAG	0.322
ATATAAAT	0.325
CCGTCCGA	0.0411
ATATATAA	0.351
ATCTCCAA	0.158
AGGAATAC	-3e-05
CTCCGGTC	0.418
CCCCAGGC	-0.303
CTCTCACA	0.0236
AGACTTAA	-0.137
CGGATAAA	0.341
CGACTTCA	0.136
AGAGTCCG	0.449
AGGTCTTC	-0.256
CGCCGGTC	-0.0721
CCTTTGAA	-0.0516
GGTCTCGA	0.00072
AAGAAAAA	0.319
GGCTCCGA	0.338
ACTCGAGT	0.0517
GAGTCGGA	0.324
GAGTTGAA	0.18
GAACCGCA	0.0646
AAGCCCTC	-0.213
GGGCGTGA	-0.182

Sequence	PBM E-score
AATAGCTC	-0.207
ATCCCAAT	0.0805
ACTATATC	0.209
AGAACTCC	0.31
ATTTTCCG	0.4
CCAGCTGG	-0.188
ACTAAGTC	0.0911
AAAGTATA	0.214
AATCCGTC	0.0795
GACTCGGC	-0.033
AATATATA	0.325
GTGACGAA	-0.0161
CCTCGGGC	-0.209
GCCCAGCC	-0.184
GATACGCA	-0.141
GGGAGAAC	-0.0542
GCGGCCGA	-0.139
GCGGGAGC	-0.162
TCACGGAA	0.238
GGCCCTCA	-0.279
CGAAACAC	0.0972
CAGGTCCC	-0.182
GAAACTAC	0.145
TGTGGCAA	-0.0604
ATCCTCAT	-0.0846

Sequence	PBM E-score
CCGTACTA	0.297
AGGACATA	-0.0903
ACACGGAT	0.0295
AAGCAGAG	-0.037
ACGCCGCT	-0.0911
ACGGAGGA	0.0201
GGTTCGAA	0.14
ATCCGGTG	0.0918
AAGCCAAC	0.118
TCTTTTCA	0.178
AAGTCTGA	-0.193
AACGGAAT	0.294
AAATGATT	0.311
AACAATAA	0.192
AATTGGAT	0.131
AAAATAAC	0.12
GACTCCAA	-0.0971
AAACAGTC	-0.179
CCGGGAGC	-0.0765
GCATATCC	-0.196
ATTCGTAC	0.154
ATTATTAC	0.278
CGAGGTCA	-0.0467
GGAATGAA	0.166
CGCCGAAG	0.0368

Sequence	PBM E-score
CGATTCCA	0.0585
ATATAGAG	0.0735
ATTTCGGA	0.396
CGTAATGC	0.0921
CATATAAA	0.15
AACCGGCC	-0.0986
CCAGTAGA	-0.112
CCAAGAAA	0.241
ATCTCCGC	0.399
AGTACGGA	0.374
AGACTTGA	0.0388
AGGACCTC	-0.0609
ATTACTCA	0.162
GGACGGAC	0.285
CACCGGAG	0.437
CGCGCACC	-0.0354
ACGCAAAC	-0.0168
AATCGGGC	-0.0945
CATACTCA	-0.0521
ACACTCCT	-0.0674
TGGGAGAA	-0.07
ATTATTAG	0.144
CAATATGA	0.181
